Results reported in ChEMBL document CHEMBL5308504, “Tm Shift (DSF) assay results for EUbOPEN Chemogenomics Library” (2023).
Where “and” joins values, the source holds several entries; their conditions need not be identical. Equal entries are not always repeated. Numbered stars: 1 amine (or outer) side, 2 acyl side, 3 side chain; on linkers, the order of the positions; unused ones are H or OH. Bridge positions count the residues as written; N and C are the ends. Square brackets hold non-standard residues; d marks the D form. Peptide text beside a SMILES is read from it. I, II: the chains in the order shown. Hexamethylenediamine = C(CCCN[*:2])CCN[*:1]; Dip = N[C@H](C(=O)O)C(c1ccccc1)c1ccccc1; Chg = N[C@H](C(=O)O)C1CCCCC1; NMeA = CN[C@@H](C)C(=O)O

Key:
[1] = target: Bromodomain-containing protein 4 (Homo sapiens) (UniProt O60885); conditions: Compound concentration 20.0 uM, Protein concentration 2.0 uM, Result type QC Liability
[2] = target: T1, Transcription intermediary factor 1-alpha (Homo sapiens) (UniProt O15164); conditions: Compound concentration 20.0 uM, Protein concentration 2.0 uM, Result type QC Liability
T1 sequence (whole entry): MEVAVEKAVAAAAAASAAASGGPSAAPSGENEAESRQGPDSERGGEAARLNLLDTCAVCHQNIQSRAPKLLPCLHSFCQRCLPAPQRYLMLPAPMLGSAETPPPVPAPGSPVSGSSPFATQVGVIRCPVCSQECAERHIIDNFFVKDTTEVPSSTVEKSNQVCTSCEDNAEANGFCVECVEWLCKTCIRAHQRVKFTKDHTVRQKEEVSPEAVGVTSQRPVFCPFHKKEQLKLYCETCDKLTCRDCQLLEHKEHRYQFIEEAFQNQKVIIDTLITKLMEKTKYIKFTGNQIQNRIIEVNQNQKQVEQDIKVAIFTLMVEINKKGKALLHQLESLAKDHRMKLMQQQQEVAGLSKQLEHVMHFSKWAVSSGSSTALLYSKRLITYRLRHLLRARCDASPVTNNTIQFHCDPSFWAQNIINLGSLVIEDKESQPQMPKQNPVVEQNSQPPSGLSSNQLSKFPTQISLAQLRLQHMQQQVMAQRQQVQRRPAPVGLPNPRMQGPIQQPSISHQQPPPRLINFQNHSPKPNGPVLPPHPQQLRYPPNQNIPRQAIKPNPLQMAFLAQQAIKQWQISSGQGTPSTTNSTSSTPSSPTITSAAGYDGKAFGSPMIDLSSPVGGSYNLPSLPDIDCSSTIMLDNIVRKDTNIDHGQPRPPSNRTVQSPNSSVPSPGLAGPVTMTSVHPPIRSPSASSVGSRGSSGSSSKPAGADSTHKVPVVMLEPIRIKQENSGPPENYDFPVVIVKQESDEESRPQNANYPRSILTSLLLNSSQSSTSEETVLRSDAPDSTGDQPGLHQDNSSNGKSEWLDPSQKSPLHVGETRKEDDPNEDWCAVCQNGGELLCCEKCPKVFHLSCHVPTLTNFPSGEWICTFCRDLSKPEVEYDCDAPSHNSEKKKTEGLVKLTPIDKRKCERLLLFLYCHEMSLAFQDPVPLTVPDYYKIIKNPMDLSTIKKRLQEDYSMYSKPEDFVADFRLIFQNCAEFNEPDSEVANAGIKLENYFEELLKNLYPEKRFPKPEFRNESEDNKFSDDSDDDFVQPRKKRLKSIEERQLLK

Compound | ΔTm [1] | ΔTm [2]
CN(C)CCCNc1ccnc(Nc2cccc(Cl)c2)n1 | -2.63 °C | -4.21 °C
CCN1C(=O)c2cc(C)ccc2N(C)c2ncccc21 | -1.19 °C | 0.2 °C
C[S+]([O-])c1ccc(-c2nc(-c3cccc(I)c3)c(-c3ccncc3)[nH]2)cc1 (configuration not stated) | -3.51 °C | -2.56 °C
CCCCC/C=C/C=C1/C(=O)C=C[C@@H]1C/C=C\CCCC(=O)O | -4.89 °C | -1.14 °C
CN[C@@H](C)C(=O)N[C@H](C(=O)N1CCC[C@H]1C(=O)N[C@H](C(=O)NCCCCCCNC(=O)[C@@H](NC(=O)[C@@H]1CCCN1C(=O)[C@@H](NC(=O)[C@H](C)NC)C1CCCCC1)C(c1ccccc1)c1ccccc1)C(c1ccccc1)c1ccccc1)C1CCCCC1 (I: H-[NMeA][Chg]P[Dip] / II: H-[NMeA][Chg]P[Dip]; linker I:C-II:C via Hexamethylenediamine) | -4.77 °C | -4.59 °C
Cc1cnc(-c2cnc(NCCNc3ccc(C#N)cn3)nc2-c2ccc(Cl)cc2Cl)[nH]1 | -2.28 °C | -0.78 °C
CC(C)C(=O)N1CCC(c2cn(C)c3ncc(NC(=O)c4cccc(C#N)c4)c(C(F)(F)F)c23)CC1 | -2.27 °C | -2.5 °C
O=C(Nc1ccc(-n2nc(-c3cccnc3)cc2C(F)(F)F)cn1)c1ccc(-c2ccccc2)c(F)c1 | -2.41 °C | 0.2 °C
CCn1c(CNC(=O)c2nc(Cl)cnc2N)[n+](CC)c2ccc(C(=O)N(C)CCN(C)C)cc21 | -0.61 °C | 0.2 °C
Cn1c(C(=O)N[C@@H](CO)c2ccc(C(=O)O)cc2)cc2cc(Cl)ccc21 | 0.27 °C | 0.31 °C
COc1ccc(C(=O)N[C@H](C)c2cccc(C(=O)Nc3nc4c(s3)CN(C)CC4)c2)cc1C | -1.18 °C | -2.54 °C
CN(C)[C@H]1CC[C@H](Nc2ncc3ncnc(Nc4ccc(F)c(Cl)c4)c3n2)CC1 | -0.7 °C | -1.12 °C
CCC(=O)N[C@@H]1CC[C@H](C(=O)N(C)c2ccc(-c3nc4ccccc4o3)cc2)C1 | -0.34 °C | 0.25 °C
O=C(N[C@H](Cc1ccccc1)C(=O)O)c1cccc(OCc2cccnc2)c1 | -1.53 °C | -0.73 °C
O=C(CNCc1cc2ccccc2[nH]1)N[C@H]1CC[C@@H](c2nc3ccccc3[nH]2)CC1 | -0.08 °C | -0.53 °C
CC(=O)c1c(C)c2cnc(Nc3ccc(N4CCN(CCOCCOCCOCCNC(=O)COc5cccc6c5C(=O)N(C5CCC(=O)NC5=O)C6=O)CC4)cn3)nc2n(C2CCCC2)c1=O (configuration not stated) | -1.51 °C | 0.27 °C
CC(C)C(=O)N[C@@H]1CCN(C(=O)Nc2nc3c(s2)-c2nc(-c4ccccc4Cl)ncc2CC3)C1 | -0.28 °C | -3.41 °C
COc1ccc(CSc2nnc(-c3ccc4ncsc4c3)o2)cc1C(F)(F)F | -5.83 °C | -2.33 °C

Compound | ΔTm [1] | ΔTm [2]
COc1ccc(CC[C@@H](OC(=O)[C@@H]2CCCCN2C(=O)[C@H](c2cc(OC)c(OC)c(OC)c2)C2CCCCC2)c2cccc(OCCN3CCOCC3)c2)cc1OC | -4.68 °C | -1.51 °C
Cc1nsc(Nc2cnc(C(F)(F)F)cn2)c1C(=O)Nc1ccc(O[C@H]2CCCN(CC(F)(F)F)C2)nc1 | 1.66 °C | -2.89 °C
Cc1ccc(-n2nc(C(C)(C)C)cc2NC(=O)Nc2ccc(OCCN3CCOCC3)c3ccccc23)cc1 | 0 °C and -1.27 °C | -0.19 °C and -3.17 °C
CC(C)(C)c1cc(NC(=O)c2csc(Nc3ccc(Cl)cc3)n2)no1 | -0.97 °C | 0.11 °C
CC(C)[C@H](CO)Nc1nc(Nc2ccc(C(=O)O)c(Cl)c2)c2ncn(C(C)C)c2n1 | 0.61 °C | -2.66 °C
CNc1[nH]c(Nc2ccc(C(=O)N3CCOCC3)cc2OC)nc2ncc(Cl)c1-2 | -0.77 °C | -2.36 °C
Cc1cc(OCc2nc3ccccc3s2)ccc1NC(=O)Nc1ccc(Cl)c(Cl)c1 | 0.28 °C | -0.82 °C
O=C(O)CCCCCC[C@@H]1C(=O)NC(=O)N1CCC(O)C1CCCCC1 (some centres not stated) | -1.84 °C | -0.56 °C
O=C(O)CCCN1CCC[C@H]1COc1ccc(Oc2ccc(Cl)cc2)cc1 | -2.86 °C | -0.92 °C
COc1cnccc1Nc1nc(-c2nn(Cc3c(F)cc(OCCO)cc3F)c3ccccc23)ncc1OC | 0.84 °C | -4.33 °C
CCc1nc(-c2cccc(C)c2)c(-c2ccnc(NC(=O)c3ccccc3)c2)s1 | -1.99 °C | -1.26 °C
CC/C(=C(\c1ccccc1)c1ccc(OCCN(C)C)cc1)c1ccccc1 | -4.1 °C | -5.01 °C
NCC1CCC(CNc2nc(NCc3ccccc3OC(F)(F)F)ncc2[N+](=O)[O-])CC1 (configuration not stated) | -3.36 °C | -1.36 °C
CN(C)[C@H]1CCc2nc(NC(=O)c3cccc(Cn4cc(-c5ccc(C#N)cc5)cn4)c3)sc2C1 | -1.88 °C | -2.75 °C
CC(C)(C[C@H]1CN(S(=O)(=O)c2cccc(C(F)(F)F)c2)c2cc(-c3cc(F)cc(OC(F)F)c3)ccc2O1)C(=O)O | -6.18 °C | -2.16 °C
C[C@H](NC(=O)c1cnc2n1[C@](C)(Cc1ccc(C#N)cc1)C(=O)N2c1cc(Cl)c(F)c(Cl)c1)C(=O)NC1(c2ccccn2)CC1 | 5.21 °C | 0 °C
Cc1[nH]c2c(N3CCCCC3)c(-c3ccccc3)nn2c(=O)c1-c1ccc(O)cc1 | -1.3 °C | -2.05 °C
CN1C(=O)c2ccccc2N(C)c2nc(Nc3cnn(C4CCNCC4)c3)ncc21 | 3.95 °C | -1.94 °C
